Measurements reported in PubChem BioAssay (NCATS).
Records with an inconclusive call do not appear. Activity calls are given as the source filed them. Calls come from the whole dose curve; as a rule, active = well fitted cell-killing curve with a large enough effect; inconclusive = small, poorly fitted or top-dose-only effect, or effect the other way; inactive = no such curve, though single readings can be large or run the other way.

assay: Viability qHTS for spleen associated tyrosine kinase inhibitor (SYKi) naive MV4-11 cells (AID 1963823); conditions: MV4-11 AML viability, CellTiter-Glo luminescence, 72 h; series mostly up to 45 µM; viability (% of control): at the top concentration; note: nearly all actives have a fitted effect of over 40% in size
How it was run: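 Luminescence from CellTiter-Glo, developed 10 min at room temperature, gave viability of MV4-11 cells never exposed to SYK inhibitor. Cells (500/well) had been incubated with compounds for 72 hr under standard culture conditions.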
Potency is the fitted concentration of half-maximal effect.

Row | Structure (SMILES) | viability (% of control) | Potency
1 | C=C1CCC2(OC1)OC1CC3C4CC=C5CC(O)CC(O[C@@H]6OC[C@H](OC(=O)C(O)C(C)CC)[C@H](O)[C@H]6O[C@@H]6O[C@@H](C)[C@H](O)[C@@H](O)[C@H]6O)C5(C)C4CCC3(C)C1C2C (stereo partly drawn) | 76.1% [at 9.25 µM] (inactive) | –
2 | C=CC(C)(O)CC/C=C(\C)C(=O)O[C@@H]1[C@@H](O)[C@H](OC(C)(C=C)CC/C=C(\C)C(=O)O[C@@H]2O[C@H](CO)[C@@H](O)[C@H](O)[C@H]2O)O[C@H](CO)[C@H]1OC(=O)/C(C)=C/CCC(C)(O)C=C (stereo partly drawn) | 87.6% [at 9.25 µM] (inactive) | –
3 | COC(=N)c1nc2ccc3ncnc(Nc4ccc(F)cc4Br)c3c2s1 | – | 1.46 µM (active)
4 | CCn1cc(NC(=S)Nc2cc(Cl)ccc2OC)c(C(N)=O)n1 | 74.7% (inactive) | –
5 | CC(=O)OC[C@@]12[C@@H](OC(C)=O)C[C@@H](C)[C@](C)([C@@H]3C[C@H]4C=CO[C@H]4O3)[C@H]1CCC[C@]21CO1 | 93.7% [at 17.3 µM] (inactive) | –
6 | COC(=O)C(CC1(O)c2ccccc2N2C(=O)C(C)(C)N(O)C21)n1cnc2ccccc2c1=O (stereo not drawn) | 68.9% [at 17.3 µM] (inactive) | –
7 | C=C1[C@H](OC(C)=O)[C@H]2[C@@H](OC(C)=O)C(C)C[C@]2(OC(C)=O)C(=O)[C@H](C)/C=C/C(C)(C)C(=O)[C@H](OC(=O)C(C)C)[C@H]1OC(C)=O (stereo partly drawn) | 56.2% [at 17.3 µM] (inactive) | –
8 | CC(C)C1(O)NC(=O)C(CC2(O)c3ccccc3N3C(=O)C(C)(C)NC32)n2c1nc1ccccc1c2=O (stereo not drawn) | 50.3% [at 17.3 µM] (inactive) | –
9 | CC1=C2C(=O)C=C(CO)C2[C@H]2OC(=O)[C@H](C)[C@@H]2[C@@H](OC(=O)Cc2ccc(O)cc2)C1 (stereo partly drawn) | 74.2% [at 17.3 µM] (inactive) | –
10 | C[C@]1(O)CC[C@@H]2C(C(=O)O)=CO[C@@H](O[C@@H]3O[C@H](COC(=O)/C=C/c4ccc(O)c(O)c4)[C@@H](O)[C@H](O)[C@H]3O)[C@@H]21 | 88.5% [at 17.3 µM] (inactive) | –
11 | C[C@H](NC(=O)CCc1nc2ccccc2c(=O)[nH]1)c1ccccc1 | 63.7% (inactive) | –
12 | C=C1C(=O)OC2CC(C)=C(C(C)CCCO[C@@H]3O[C@H](CO)[C@@H](O)[C@H](O)[C@H]3O)C(O)C12 (stereo partly drawn) | 88.6% [at 17.3 µM] (inactive) | –
13 | CC(O)(CC(=O)O)CC(=O)OCc1ccc(O[C@@H]2O[C@H](CO)[C@@H](O)[C@H](O)[C@H]2O)cc1 (stereo partly drawn) | 89.8% [at 17.3 µM] (inactive) | –
